High-throughput results: PubChem, several laboratories
The list is not random: actives were taken first. Their share in the collection is about 0.63%.
NTR1 agonist: activates human neurotensin receptor 1 | P30989 | NTR1-U2OS beta-arrestin-GFP spot imaging, agonist mode | activation, % at 20 µM | 330,000 tested, 0.17% active | AID 493036;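 active means activation at or above 40% of the spot to cytoplasm intensity ratio, with at least 20 cells analyzed; inconclusive means wells under 20 cells, flagged as cytotoxic or low count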
Target sequence (P30989 whole entry, looked up): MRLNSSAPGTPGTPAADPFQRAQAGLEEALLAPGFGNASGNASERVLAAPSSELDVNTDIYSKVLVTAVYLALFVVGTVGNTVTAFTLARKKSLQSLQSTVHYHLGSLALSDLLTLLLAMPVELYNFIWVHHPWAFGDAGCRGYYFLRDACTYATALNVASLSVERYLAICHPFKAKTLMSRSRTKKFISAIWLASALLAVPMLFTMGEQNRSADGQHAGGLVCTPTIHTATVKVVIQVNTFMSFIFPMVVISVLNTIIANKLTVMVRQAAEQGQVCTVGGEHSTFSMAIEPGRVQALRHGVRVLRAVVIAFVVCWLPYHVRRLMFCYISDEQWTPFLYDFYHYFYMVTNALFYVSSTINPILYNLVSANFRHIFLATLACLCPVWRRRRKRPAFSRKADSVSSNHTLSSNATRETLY
HIF activator: HIF pathway transcriptional activation | 300,000 tested, 0.32% active | AID 1910 | activation, % at 7.5 µM (by protocol) | U2OS HRE-luciferase reporter, luminescence; normalized: DMSO 0%, desferrioxamine 100%;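 active means mean activation of at least 10% of the iron chelator positive control signal, with at least half of replicates also reaching 10%; inconclusive means mean and replicate majority disagree about reaching 10%; inactive means mean and most replicates under 10%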
Platelet DG rel: modulates dense granule release in human platelets; human platelet-rich plasma, SFLLRN dense granule ATP release, luminescence; inhibition, %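 (compounds screened at 7.5 µM in platelet-rich plasma)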; 300,000 tested, 0.22% active; AID 1663;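 active means mean replicate score, as percent of positive control, at or above 50; inconclusive means mean below 50 but at least one replicate at or above 50; inactive means mean and every replicate below 50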
Each line names hits and unclear results; the compound was inactive in the other large screens.

CCN1C(=O)Nc2cccc3cccc1c23	Platelet DG rel 59
Cc1onc(-c2ccccc2)c1C(=O)Nc1cccc2nsnc12	none
O=C1CSCN1c1ccc(Cl)cc1	HIF activator 184.3
COc1ccccc1N1CCN(C(=O)/C=C/c2ccc3c(c2)OCO3)CC1	none
CC(Oc1ccc(F)cc1)C(=O)/C=C\N(C)C (stereo not given)	none
O=c1c2ccccc2nc(N/N=C/c2ccc(O)cc2)n1O	none
O=C(Nc1ccc(-c2nc3ccccc3o2)cc1)c1ccc2c(c1)OCO2	none
CCOC(=O)CCN(Cc1cccs1)S(=O)(=O)c1ccc(Cl)cc1	none
O=C(NCC(=O)N1CCC2(CC1)NCCc1[nH]cnc12)c1ccc(F)cc1	none
CCOc1ccc(C(=O)NCc2cccnc2)cc1	none
Cc1ccc(C)c(S(=O)(=O)N2CCN(C(=O)CCNC(=O)c3ccc(Br)cc3)CC2)c1	none
CN(C)c1ccc(Nc2nc(N)c3ccccc3n2)cc1	Platelet DG rel 80.3
COc1ccc(C(=O)Nc2ccccc2C(=O)N/N=C/c2ccccn2)cc1OC	HIF activator 18.6, Platelet DG rel 55.8
C=CCOc1ccccc1C(=O)/C=C1/C(=O)Nc2ccccc21	NTR1 agonist 50
Nc1nc(Nc2ccc(Cl)cc2)nc2ccccc12	Platelet DG rel 72.5
COc1ccc(CN2CCNC(=O)C2CC(=O)N(C)CC2CCOCC2)cc1OC (stereo not given)	HIF activator 25.8
Cc1ccc(C(=O)Nc2ccc3c(c2)OCO3)cc1NC(=O)c1ccco1	none
O=C(N/N=C/c1cc(Cl)cc([N+](=O)[O-])c1O)c1ccc2c(c1)OCO2	none
O=C(CSc1nnc(-c2ccco2)o1)c1ccccc1Cl	none
Cc1ccc(-c2[nH]ncc2/C=N/n2c(COc3ccccc3)nc3ccccc3c2=O)cc1	none
Cc1c(C(=O)NC2CCCCC2)oc2c1C(=O)CC(C)(C)C2	none
CCn1ccnc1C(O)c1ccccc1OC (stereo not given)	HIF activator 27.1
CCOC(=O)C(C)Sc1nnc(Cc2cc(=O)[nH]c(=O)[nH]2)n1-c1ccc(OCC)cc1 (stereo not given)	none (no result: HIF activator, Platelet DG rel)
COc1ccc(-n2ncc3c(=O)n(CC(=O)OCc4ccccc4)cnc32)cc1	none
CCOC(=O)Nc1nnc(-c2ccc(OC)c(OC)c2)s1	none
COc1ccc(-c2cc(C(=O)N/N=C/c3cc(OC)c(OC)cc3OC)c3ccccc3n2)cc1	none
Nc1nc(Nc2ccccc2)nc2ccccc12	Platelet DG rel 59.0
Cc1ccc(CSc2nnc(CCCCCNC(=O)OC(C)(C)C)o2)cc1	HIF activator 14
COC(=O)C1=C(C)N(C)C(=O)NC1c1cc(Cl)c(O)c(OC)c1 (stereo not given)	HIF activator 691.9
COc1ccc(/C=N/NC(=O)c2ccoc2C)cc1O	HIF activator 261
O=C(CCN1CCN(c2ccccc2)CC1)N/N=C/c1ccccc1O	HIF activator 16.9
Cc1cccc2sc(NNC(=O)c3ccc(S(=O)(=O)N4CCc5ccccc5C4)cc3)nc12	HIF activator 14
CC1CCCCC1NC(=O)COC(=O)CCC(=O)c1cccs1 (stereo not given)	none (no result: HIF activator, Platelet DG rel)
COc1ncnc2sc(-c3ccccc3)cc12	Platelet DG rel 60.6
CC1CCc2c(sc(NC(=O)CSc3ncn[nH]3)c2C#N)C1 (stereo not given)	none
CC1CC(C)CN(S(=O)(=O)c2ccc(Cl)cc2)C1 (stereo not given)	none
CCOc1ccc(Nc2nc(N)c3ccccc3n2)cc1	Platelet DG rel 90.5
CN1C(=O)C(CCC(=O)O)NC1=S (stereo not given)	none
Cc1nc2sc(-c3ccccc3)cc2c(=O)n1N	Platelet DG rel 79.7
O=c1oc2cc([N+](=O)[O-])ccc2nc1/C=C(O)/C=C/c1ccccc1	none
O=C(N/N=C/C=C\c1ccco1)c1cccnc1	none
CCCCN(Cc1cccs1)S(=O)(=O)c1ccc(-c2ccc(=O)[nH]n2)s1	none
COc1ccc(CN2CCNC(=O)C2CC(=O)N(C)CC2CCOCC2)cc1C (stereo not given)	none
O=C(c1ccc(S(=O)(=O)N2CCCCC2)cc1)N1CCN=C1SCc1cccnc1	none (no result: HIF activator, Platelet DG rel)
O=c1c2ccccc2nc(N/N=C/c2c(O)ccc3ccccc23)n1O	HIF activator 15
N#CCCc1cccc(CCC#N)c1	none
N#C/C(=C/c1ccccc1)c1nn(CCO)c(N)c1C#N	none
C=CCn1c(=NC(=O)c2ccc(S(=O)(=O)N3CCCc4ccccc43)cc2)sc2cc(S(N)(=O)=O)ccc21	none
COc1ccc(C2NC(=S)NC3=C2CCCC3=C2SCCS2)cc1 (stereo not given)	HIF activator 235.5
CCOC(=O)C1CCCN(C(=O)c2ccc3nc(-c4ccccc4)c(-c4ccccc4)nc3c2)C1 (stereo not given)	HIF activator 17
Cc1ccc(NC(=O)CCC(=O)NNC(=O)/C=C/C(=O)O)c(C)c1	none
Oc1c(C(c2cccs2)N2CCOCC2)sc2ncnn12 (stereo not given)	Platelet DG rel 55.5
O=C(N/N=C/c1cccnc1)c1ccccc1	none
CC1CCCN(c2ccc3nc4ccccc4c(=O)n3n2)C1 (stereo not given)	none
CCC(C)(C)C1CCC(=NNc2nc3ccccc3[nH]2)CC1 (stereo not given)	none
Cn1cc(CCC(=O)NCc2cccc(Cl)c2)c2ccccc21	none
COc1ccc(N2CCOCC2)c(NC(=O)COc2cccc(C)c2)c1	none
CCCCOc1ccc(C(=O)NCC(=O)N(C)Cc2nc3ccccc3c(=O)[nH]2)cc1	none (no result: HIF activator, Platelet DG rel)
O=C(CNC(=O)c1ccccc1Br)N/N=C/c1ccccc1O	none
c1ccc(C2=Nn3c(nnc3-c3cc(-c4ccccc4)n[nH]3)SC2)cc1	none
Cc1cc(NC(=O)CSCC(=O)Nc2ccccc2N2CCCCC2)no1	Platelet DG rel 50.5
Cc1cccc(C)c1NC(=S)/C(=C(\[O-])c1cccs1)[n+]1ccccc1	none
COc1ccc(CC(=O)Nc2cccc(-c3nnc(-c4ccc(C)cc4)o3)c2)cc1OC	none
COc1cccc(CN2CC(C(=O)N3CCCCCC3)CCC2=O)c1 (stereo not given)	none
Oc1ccc(/C=N\Nc2cc(N3CCOCC3)nc(N3CCOCC3)n2)c(O)c1	none
COc1ccc(C(=O)CSc2nc(C)cc(=O)[nH]2)cc1	none
COc1ccc(NC(=O)CSc2nc3nc(C)cc(C)c3c(=O)[nH]2)cc1	none
CCN(C(=O)CSc1ncn[nH]1)C1CCCCC1	HIF activator 77
O=C1N/C(=C/c2cccs2)C(=O)N1Cc1ccc(Br)cc1	HIF activator 328.4
Oc1ccc(/C=N/Nc2cccc(Cl)n2)c(O)c1	Platelet DG rel 50
Cc1cccc(NC(=O)c2ccc(NCC3CCCO3)c([N+](=O)[O-])c2)n1 (stereo not given)	none
O=C(Nn1cnnc1)c1ccccc1CCc1ccccc1	Platelet DG rel 61.7
